Screening results as filed in PubChem.
ELG1 DNA repair – ELG1-dependent DNA repair inhibition; HEK293T ELG1-luciferase reporter, luminescence, 16 h; DNA damage induced by 5-fluorouridine; 330,000 compounds, 2.3% hits; Potency, µM (doses to about 46.1 µM), inactives show at the highest dose activity change, negative = inhibition, most hits filed as inhibitors; also: % is scaled to controls: 0 for no effect and ±100 for the full control effect; nearly all actives have a fitted effect of over 55% in size
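Step one: seed 2,000 cells per well. Step two: pin-transfer compound or DMSO alongside 5-fluorouridine. Step three: incubate 16 hr, 37 °C, 5% CO2. Step four: add ONE-Glo, wait 30 min, read luminescence.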
Rab9 promoter act – Rab9 promoter activation; Huh7 Rab9 promoter-luciferase reporter, luminescence, 24 h; Potency, µM (titrated, usually from 9.22 µM), for inactives: at the highest dose activation, negative = inhibition, most hits filed as activators; AID 485297; 320,000 compounds, 2.8% hits; also: % of control where 0% means no effect; nearly all actives have a fitted effect of over 60% in size
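Luciferase signal after 10 min detection reagent at ambient indicates Rab9 promoter upregulation; stably transfected Huh7 cells were treated 24 h with compound in DMSO at 37 °C, 5% CO2.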
SMN2 splice enh – SMN2 splice variant enhancement. HEK293 SMN2-luciferase splicing reporter, luminescence, 30-36 h. Potency, µM (titrated, usually from 46.1 µM), inactives show at the highest dose activity change, positive = activation, most hits filed as activators. 210,000 compounds, 2.8% hits. AID 1458; also: % of control where 0% means no effect; nearly all actives have a fitted effect of over 55% in size
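HEK293 cells carry an SMN2 minigene-luciferase reporter in which exon 7 inclusion puts luciferase in frame. Cells were seeded at 2000 cells/well, attached for 10-12 hours, then exposed to compounds for 30-36 hours at 37C before ONE-Glo luminescence.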
ELG1 genotox – induces genotoxicity in HEK293T cells with luciferase-tagged ELG1; HEK293T ELG1-luciferase reporter, luminescence, 16 h; Potency, µM (titrated, usually from 46 µM), without a hit: at the top dose activity change, positive = activation, actives largely listed as activators; 330,000 compounds, 1.3% hits; also: % of control where 0% means no effect; nearly all actives have a fitted effect of over 60% in size
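After overnight (16 hr) compound treatment at 37 °C, ELG1-luciferase HEK293T cells were lysed with ONE-Glo; luminescence quantified 30 min later at room temperature.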
NPC1 prom act – activators of NPC1 promoter; Huh7 NPC1 promoter luciferase reporter, 24 h; Potency, µM (highest dose often 9.22 µM), for inactives: top-dose activation, actives largely listed as activators; 320,000 compounds, 2.4% hits; also: % of control where 0% means no effect; nearly all actives have a fitted effect of over 60% in size
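Quantitative HTS used a cell-based reporter: Huh7 cells stably bearing the NPC1 promoter upstream of luciferase were treated with compounds for 24 h, and promoter activation was read as luminescence.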
FLuc counter – firefly luciferase modulation, counter-screen for miR-21 project; P08659; purified FLuc, Km substrates, luminescence inhibition; Potency, µM (top dose mostly 57.5 µM), for the others: top-dose activity change, negative = inhibition, most hits filed as inhibitors; 360,000 compounds, 6.9% hits;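 also: plate controls were vehicle for no effect and reference inhibitor for full effect; nearly all actives have a fitted effect of over 55% in size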
Target sequence (P08659 whole entry, looked up): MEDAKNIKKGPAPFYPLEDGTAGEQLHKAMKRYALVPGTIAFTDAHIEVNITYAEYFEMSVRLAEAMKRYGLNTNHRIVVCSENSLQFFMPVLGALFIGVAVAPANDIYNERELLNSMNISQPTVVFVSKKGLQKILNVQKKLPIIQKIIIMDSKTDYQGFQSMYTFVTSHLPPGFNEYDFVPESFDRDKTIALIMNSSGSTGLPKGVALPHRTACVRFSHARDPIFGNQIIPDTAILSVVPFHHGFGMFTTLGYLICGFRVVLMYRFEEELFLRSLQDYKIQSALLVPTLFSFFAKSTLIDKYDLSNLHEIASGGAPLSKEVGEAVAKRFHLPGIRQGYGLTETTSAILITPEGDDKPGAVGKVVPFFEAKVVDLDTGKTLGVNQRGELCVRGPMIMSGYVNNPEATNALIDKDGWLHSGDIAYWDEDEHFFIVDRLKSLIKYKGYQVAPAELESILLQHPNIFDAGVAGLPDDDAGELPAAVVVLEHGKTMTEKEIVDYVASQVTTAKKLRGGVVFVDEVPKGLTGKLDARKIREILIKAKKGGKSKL
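Purified P. pyralis luciferase, 10 nM final, with Km-level 10 uM D-luciferin and 10 uM ATP in 50 mM Tris acetate pH 7.5, 10 mM Mg acetate, 0.01% Tween-20, 0.05% BSA; 6-point qHTS titration about 60 µM downward; luminescence read.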
Starred values were filed as active, the others as inactive; ? = inconclusive; . = not tested or not shown; [ ] = another dose, or the depositor's remark. Hits are enriched below; roughly 9.4% of the tested compounds scored in any of these assays. Calls follow the shape of the dose curve; as a rule, active = well fitted curve in the direction sought with a large enough effect; inconclusive = small, poorly fitted or top-dose-only effect, or another doubt; inactive = no such curve, though single readings can be large; an effect the other way counts as inactive or inconclusive. Potency is read from the fitted curve at half-maximal effect.

SMILES | ELG1 DNA repair | Rab9 promoter act | SMN2 splice enh | ELG1 genotox | NPC1 prom act | FLuc counter
N/C(=N\N=C\c1ccc(O)cc1)c1nonc1N | ? | 3.55µM* | 15.8µM* | ? | 3.16µM* | 10.7µM*
CCC(=O)Nc1ccc(N2CCN(C(=O)c3ccco3)CC2)c(Cl)c1 | ? | -3.9% | . | -2.7% | -2.8% | -1.5%
Cc1nc2sc(C(N)=O)c(N)c2c(C)c1CC(=O)c1ccccc1 | ? | 2.82µM* | 24.1% | -5.6% | 3.55µM* | 16.9µM*
CC1CCc2sc(C(=O)Nc3ccc(N4CCOCC4)cc3)cc2C1 (stereo not given) | ? | -2.0% | -26.8% | -7.1% | 5.0% | ?
Cc1ccc(OCC(=O)Nc2cccc(-c3nnc(-c4ccccc4)o3)c2)cc1 | ? | ? | 25.1µM* | 2.3% | ? | ?
COCCn1c(=S)[nH]c2sc3c(c2c1=O)CCC(C)C3 (stereo not given) | -4.9% | 2.9% | . | -6.7% | -1.3% | 16.9µM*
CCn1c(C(=O)NCCc2ccc(OC)c(OC)c2)cc2sc(Cl)cc21 | . | . | -42.9% | . | . | ?
CCC(C)(C)n1nnnc1C(c1cc2cccc(C)c2[nH]c1=O)N1CCCC1 (stereo not given) | -26.7% | 0.2% | -14.3% | -1.2% | -2.1% | -0.2%
CCCN(CCC)CCCNC(=O)c1ccc2c(Cl)c3c(nc2c1)CCC3 | 3.8% | 0.1% | . | -1.4% | 0.7% | -5.5%
COc1ccc([N+](=O)[O-])cc1NCc1ccccc1 | ? | -3.3% | 31.6µM* | ? | -4.2% | 0.6%
COc1cccc(C(=O)Nc2cc(-c3ccccc3)no2)c1 | . | . | 15.8µM* | . | . | 1.2µM*
Cc1ccccc1C(=O)Nc1nnc(S(=O)(=O)N2CCCc3ccccc32)s1 | . | . | . | . | . | 2.2%
CC1CCN(S(=O)(=O)c2ccc3c(c2)CCN3C(=O)Nc2ccc(Br)cc2F)CC1 | . | . | 4.1% | . | . | 0.1%
c1ccc2c(c1)ncn2CCOCCOCCn1cnc2ccccc21 | -10.0% | 0.0% | -62.8% | -3.4% | -3.3% | 0.6%
CCOC(=O)c1c(NC(=O)C2=C(C)NC(=S)NC2c2ccc(C)cc2)sc(C)c1C (stereo not given) | ? | -3.1% | -11.5% | -9.3% | -7.5% | 6.6%
O=C(Nc1ccccc1C(=O)O)c1ccc(Cl)c(S(=O)(=O)N2CCOCC2)c1 | -0.3% | 25.9% | -10.4% | -6.8% | 14.4% | 6.75µM*
Cc1oc(-c2ccccc2F)nc1Cn1c(SCc2cccc(Cl)c2)nc2ccncc21 | . | . | 10.2% | . | . | ?
CCc1ccc(-c2csc(-c3c[nH]c4ccccc34)n2)cc1 | ? | 1.12µM* | 12.6µM* | ? | 2.51µM* | 21.3µM*
Cc1cc(Nc2cccc(Cl)c2C)n2nc(Cc3ccccc3)nc2n1 | . | . | -18.6% | . | . | 6.4%
Cc1cc(NC(=O)CN2C(=O)CSc3ccc(S(=O)(=O)N(C)C)cc32)ccc1Br | . | . | . | . | . | -19.9%
CCn1c(C(=O)N2CCCC(C(=O)N3CCN(c4ccccc4)CC3)C2)cc2sccc21 (stereo not given) | . | . | -22.8% | . | . | -11.9%
CC(C)c1cc(-c2nc(-c3cccc(Cl)c3)no2)n[nH]1 | . | . | . | . | . | 6.75µM*
Cc1c(O)ccc(/C=N/Nc2ncccc2[N+](=O)[O-])c1O | ? | 3.16µM* | . | 2.59µM* | 0.562µM* | 1.07µM*
CCSc1nnc(NC(=O)c2ccccc2C)s1 | ? | 2.51µM* | 10µM* | ? | ? | 23.9µM*
Cc1cc(=O)oc2c(C(=O)/C=C\c3cccs3)c(O)ccc12 | -25.9% | 20.1% | -29.3% | 4.1% | ? | -15.5%
NC(=O)c1ccccc1 | 5.6% | -2.2%[46.1 µM] | -8.5% | 3.1% | 2.9%[46.1 µM] | -1.9%
COc1ccc(-c2cc(C(=O)Nc3cc(Cl)ccc3O)no2)cc1 | ? | ? | . | 16.4µM* | 3.55µM* | ?
C(=C\c1ccccc1)/C=N/N1CCN(c2ccccn2)CC1 | ? | ? | ? | 4.11µM* | ? | 12µM*
